Unmarked numbers belong to inactive results. For some of these results: Measured potencies and affinities stand elsewhere. Calls of active or inactive are those of the source. Unless noted, the rule behind the calls is not given here.

Experiment [1] in a line: antimalarial activity against Dd2 strain (AID 2302;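 active = growth inhibition above 50% at the single 2 µM test dose, taken to imply half-maximal potency below 2 µM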;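 note: 0% = DMSO untreated growth and 100% = chloroquine plus artemisinin killed control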). As to conditions: P. falciparum Dd2 in RBCs, LDH growth readout, 72 h; at 2 µM; stronger effect = higher value.
The nature of experiment [2]: HepG2 cytotoxicity, primary screen, cytotoxicity control for P. falciparum antimalarial project, cell-based, ATP luminescence (AID 2303;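 active = inhibition above 50%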;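 note: 0% = DMSO wells and 100% = digitonin-killed cells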). As to conditions: HepG2 viability, 24-48 h, at 10 µM, stronger effect = higher value.
Experiment [3] addresses L-lactate dehydrogenase (Plasmodium falciparum (isolate CDC / Honduras)) (UniProt Q27743). Briefly: PfLDH activity inhibition – cell lysate, 3D7 strain, counter-screen for P. falciparum growth inhibition project (AID 2304).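 Note: 0% = vehicle and 100% = reference inhibitor.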 As to conditions: P. falciparum 3D7 crude extract, LDH APAD/NBT absorbance; at 2 µM; stronger effect = higher value. In general terms: Counterscreens check selectivity or assay interference.

A short description of experiment [4]: inhibition of 3D7 malaria parasite growth – strain 3D7 (AID 2306).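 Note: 0% = DMSO wells and 100% = chloroquine plus artemisinin control wells.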 The following applies: P. falciparum 3D7 erythrocytic growth, LDH absorbance, 72 h; at 2 µM; stronger effect = higher value.
The target in experiment [5] is Calcium-dependent protein kinase 1 (Plasmodium falciparum (isolate 3D7)) (UniProt P62344). Briefly: PfCDPK1 kinase inhibitors, biochemical, TCAMS library (AID 1159585; cut-off not given, nearly all actives have IC50 up to about 0.98 µM;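 note: inhibitors leave more ATP so luminescence rises with inhibition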). The following applies: recombinant PfCDPK1, Kinase-Glo ATP depletion luminescence.
Chain of Calcium-dependent protein kinase 1 (Plasmodium falciparum (isolate 3D7)) (P62344 whole entry, looked up): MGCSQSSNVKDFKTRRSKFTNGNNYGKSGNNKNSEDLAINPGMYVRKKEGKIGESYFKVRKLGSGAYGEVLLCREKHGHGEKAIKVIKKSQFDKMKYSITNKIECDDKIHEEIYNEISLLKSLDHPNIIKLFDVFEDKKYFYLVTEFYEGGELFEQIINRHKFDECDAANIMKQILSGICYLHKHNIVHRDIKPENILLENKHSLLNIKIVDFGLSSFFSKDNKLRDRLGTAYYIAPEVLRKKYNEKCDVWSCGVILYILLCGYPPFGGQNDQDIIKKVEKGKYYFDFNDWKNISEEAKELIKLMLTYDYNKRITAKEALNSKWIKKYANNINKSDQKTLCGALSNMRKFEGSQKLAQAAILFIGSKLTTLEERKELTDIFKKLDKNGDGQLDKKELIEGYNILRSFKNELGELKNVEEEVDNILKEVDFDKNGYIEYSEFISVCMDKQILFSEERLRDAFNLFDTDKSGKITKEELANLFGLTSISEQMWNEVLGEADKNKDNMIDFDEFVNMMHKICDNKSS
Experiment [6] deals with Plasmodium falciparum protein kinase 6 (PK6, PF3D7_1337100) (UniProt Q8IDW1). Briefly: PfPK6 kinase inhibitors, biochemical, TCAMS library (AID 1159586). As to conditions: recombinant PfPK6, Kinase-Glo ATP depletion luminescence. For orientation: Kinase-Glo measures the ATP left after a reaction by luminescence.
Chain of Plasmodium falciparum protein kinase 6 (PK6, PF3D7_1337100) (Q8IDW1 1-305): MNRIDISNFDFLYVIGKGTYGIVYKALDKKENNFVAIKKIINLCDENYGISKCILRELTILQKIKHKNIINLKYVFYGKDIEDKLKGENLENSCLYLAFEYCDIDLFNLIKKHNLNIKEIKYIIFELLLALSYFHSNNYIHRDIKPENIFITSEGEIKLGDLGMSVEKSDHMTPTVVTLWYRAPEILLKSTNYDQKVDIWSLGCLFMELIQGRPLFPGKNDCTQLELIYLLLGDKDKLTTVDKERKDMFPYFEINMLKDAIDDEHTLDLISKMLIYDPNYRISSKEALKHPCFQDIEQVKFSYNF
Experiment [7] deals with Protein kinase 7 (PK7), Plasmodium falciparum 3D7 (PF3D7_0213400) (UniProt Q7YTF7). Briefly: inhibition of Plasmodium PK7 catalytic activity – biochemical, TCAMS antimalarial set, Kinase-Glo luminescence (AID 1159587). As to conditions: recombinant PfPK7, Kinase-Glo ATP depletion luminescence.
Chain of Protein kinase 7 (PK7), Plasmodium falciparum 3D7 (PF3D7_0213400) (Q7YTF7 1-343): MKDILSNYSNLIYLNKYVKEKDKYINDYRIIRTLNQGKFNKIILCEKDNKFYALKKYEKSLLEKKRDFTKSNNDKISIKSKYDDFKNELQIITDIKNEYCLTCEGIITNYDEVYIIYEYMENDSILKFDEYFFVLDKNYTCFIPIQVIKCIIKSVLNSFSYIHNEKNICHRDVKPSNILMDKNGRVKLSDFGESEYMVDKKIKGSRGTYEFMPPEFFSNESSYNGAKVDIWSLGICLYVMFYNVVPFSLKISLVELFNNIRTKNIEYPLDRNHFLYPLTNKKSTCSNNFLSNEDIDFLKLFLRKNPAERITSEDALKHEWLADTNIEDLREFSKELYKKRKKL
The target in experiment [8] is Calcium-dependent protein kinase 4 (Plasmodium falciparum (isolate 3D7)) (UniProt Q8IBS5). Nature of the experiment: PfCDPK4 kinase inhibitors, biochemical, TCAMS library (AID 1159588; cut-off not given, nearly all actives have IC50 up to about 0.91 µM). As to conditions: recombinant PfCDPK4, Kinase-Glo ATP depletion luminescence.
Chain of Calcium-dependent protein kinase 4 (Plasmodium falciparum (isolate 3D7)) (Q8IBS5 whole entry, looked up): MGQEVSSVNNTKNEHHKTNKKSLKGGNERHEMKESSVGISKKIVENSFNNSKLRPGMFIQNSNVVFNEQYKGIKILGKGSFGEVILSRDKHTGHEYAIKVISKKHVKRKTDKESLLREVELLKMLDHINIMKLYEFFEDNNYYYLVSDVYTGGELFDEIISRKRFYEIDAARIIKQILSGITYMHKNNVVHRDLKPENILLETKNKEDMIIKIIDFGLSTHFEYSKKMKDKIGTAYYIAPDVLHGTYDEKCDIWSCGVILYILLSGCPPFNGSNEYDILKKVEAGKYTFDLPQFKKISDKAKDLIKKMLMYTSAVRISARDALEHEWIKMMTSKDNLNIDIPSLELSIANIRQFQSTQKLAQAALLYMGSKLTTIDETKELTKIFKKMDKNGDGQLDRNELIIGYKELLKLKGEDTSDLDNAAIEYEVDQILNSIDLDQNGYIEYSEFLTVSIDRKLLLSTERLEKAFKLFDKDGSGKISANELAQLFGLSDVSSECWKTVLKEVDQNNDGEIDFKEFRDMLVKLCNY

Chain of L-lactate dehydrogenase (Plasmodium falciparum (isolate CDC / Honduras)) (Q27743 whole entry, looked up): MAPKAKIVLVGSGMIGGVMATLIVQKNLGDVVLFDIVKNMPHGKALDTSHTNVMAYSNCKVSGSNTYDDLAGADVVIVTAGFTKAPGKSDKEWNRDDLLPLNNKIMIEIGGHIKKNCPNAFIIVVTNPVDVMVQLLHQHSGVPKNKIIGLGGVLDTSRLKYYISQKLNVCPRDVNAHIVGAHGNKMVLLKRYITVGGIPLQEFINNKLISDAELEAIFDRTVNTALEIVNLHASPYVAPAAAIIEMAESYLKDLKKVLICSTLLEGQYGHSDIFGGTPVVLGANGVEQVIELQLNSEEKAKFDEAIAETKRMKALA

As usually defined, the inhibition is the change of the read-out against control, counted positive when it falls. For the molecule `CCc1c(C(=O)NC2CCC(N3CCC(c4ccccc4C)CC3)CC2)[nH]c2ccc(Br)cc12` (stereo not given), the growth inhibition is 99% (active) in experiment [1] and 101% (active) in experiment [4]. For the same molecule, the inhibition was 81% (active) in experiment [2] and -5% in experiment [3]. For the same molecule, the result in experiment [5], in experiment [6], in experiment [7] and in experiment [8] was inactive.
`Cn1c(NC(=O)C2CCC(CNC(=O)c3ccc(O)c(-c4cccc([N+](=O)[O-])c4)c3)CC2)nc2ccccc21` (stereo not given): the growth inhibition in experiment [1] is 97% (active); in experiment [4], 95% (active). Besides, the inhibition in experiment [2] was 6%; in experiment [3] it was -5%. In addition, the outcome in experiment [5], in experiment [6], in experiment [7] and in experiment [8] was inactive.
In the case of `CC1CCc2sc(-c3nnc(SC(C)C(=O)N4CCCC4)o3)cc2C1` (stereo not given), the results for the growth inhibition in experiment [1] and in experiment [4] were 94% (active) and 93% (active), respectively. Moreover, the figures for the inhibition in experiment [2] and in experiment [3] were 1% and 2%, respectively. For the same molecule, the result in experiment [5], in experiment [6], in experiment [7] and in experiment [8] was inactive.
As to `CC(C)NCc1ccc(-c2ccc(NC(=O)c3cccc(C#N)c3)cc2)cc1`, the values for the growth inhibition in experiment [1] and in experiment [4] were 77% (active) and 99% (active), respectively. Further, the inhibition is 40% in experiment [2] and -2% in experiment [3]. In addition, the result in experiment [5], in experiment [6], in experiment [7] and in experiment [8] was inactive.
With `Cc1cc(NN=Cc2ccccc2[N+](=O)[O-])c2cccc(C)c2n1`, the growth inhibition in experiment [1] was 100% (active); in experiment [4], 99% (active). The inhibition is -6% in experiment [2] and 1% in experiment [3]. In addition, the outcome in experiment [5], in experiment [6], in experiment [7] and in experiment [8] was inactive.
As to `COC(=O)CNC(c1ccccc1)c1cc(Br)ccc1NC(=O)c1ccccc1Br` (stereo not given), the values for the growth inhibition in experiment [1] and in experiment [4] were 77% (active) and 99% (active), respectively. Besides, the inhibition in experiment [2] was 10%; in experiment [3], -1%. For the same molecule, the outcome in experiment [5], in experiment [6], in experiment [7] and in experiment [8] was inactive.
In the case of `CN1CCCC(CN2CCN(Cc3ccc(-c4ccc(-c5nc6ccccc6[nH]5)s4)cc3)CC2)C1` (stereo not given), the growth inhibition in experiment [1] and in experiment [4] was 100% (active) each time. Further, the inhibition in experiment [2] is 57% (active); in experiment [3] it was -8%. Moreover, the outcome in experiment [5], in experiment [6], in experiment [7] and in experiment [8] was inactive.
Regarding `COc1ccc(CC2(c3ccc(F)cc3)N=C(N)N(CCCc3ccccc3)C2=O)cc1` (stereo not given), the growth inhibition in experiment [1] was 97% (active); in experiment [4], 99% (active). Further, the inhibition was 38% in experiment [2] and 0% in experiment [3]. Further, the outcome in experiment [5], in experiment [6], in experiment [7] and in experiment [8] was inactive.
For the molecule `O=C(C1CCN(C(c2ccccc2)c2ccc(Cl)c(Cl)c2)CC1)N1CC=CC1` (stereo not given), the growth inhibition in experiment [1] was 84% (active); in experiment [4] it was 89% (active). Further, the results for the inhibition in experiment [2] and in experiment [3] were 1% and 7%, respectively. Moreover, the outcome in experiment [5], in experiment [6], in experiment [7] and in experiment [8] was inactive.
`Cc1c(F)cc(C(=O)NC2CC2)cc1-c1ccc2c(cnn2S(=O)(=O)c2cccs2)c1`: the growth inhibition in experiment [1] is 68% (active); in experiment [4] it was 92% (active). For the same molecule, the inhibition in experiment [2] is 32%; in experiment [3] it was -4%. Further, the result in experiment [5], in experiment [6], in experiment [7] and in experiment [8] was inactive.
Take `CC(=O)Nc1ccc(COc2ccc(Nc3ccnc4cc(-c5ccccn5)ccc34)cc2)cc1`: the growth inhibition in experiment [1] is 94% (active); in experiment [4] it was 99% (active). For the same molecule, the inhibition was 99% (active) in experiment [2] and 3% in experiment [3]. Besides, the outcome in experiment [5], in experiment [6], in experiment [7] and in experiment [8] was inactive.
On to `CCN1CCC(N(Cc2ccc(-c3ccc(C(F)(F)F)cc3)cc2)C(=O)Cn2c(SCc3ccc(F)cc3)nc(=O)c3c2CCC3)CC1`, for which the growth inhibition was 96% (active) in experiment [1] and 90% (active) in experiment [4]. Moreover, the results for the inhibition in experiment [2] and in experiment [3] were 46% and 2%, respectively. In addition, the result in experiment [5], in experiment [6], in experiment [7] and in experiment [8] was inactive.
For `CC(C)CC(=O)N1CCNC[C@@H]1C(=O)NCCSCc1c(F)cccc1Cl`, the values for the growth inhibition in experiment [1] and in experiment [4] were 3% and 86% (active), respectively. In addition, the inhibition in experiment [2] is 1%; in experiment [3] it was 0%. Besides, the result in experiment [5], in experiment [6], in experiment [7] and in experiment [8] was inactive.
For the molecule `COc1ccc(C2CCN(CCN3CCC(NC(=O)c4ccc(-c5cccc(C(F)(F)F)c5C(F)(F)F)cc4)CC3)CC2)c(OC)c1`, the growth inhibition in experiment [1] was 61% (active); in experiment [4], 102% (active). Besides, the inhibition in experiment [2] was 35%; in experiment [3], -4%. The outcome in experiment [5], in experiment [6], in experiment [7] and in experiment [8] was inactive.
Turning to `CC(CN(C)C)C(=O)Nc1ccc(-c2ccc(-c3nc4ccccc4[nH]3)cc2)cc1` (stereo not given), the growth inhibition in experiment [1] was 83% (active); in experiment [4] it was 99% (active). In addition, the results for the inhibition in experiment [2] and in experiment [3] were 2% and -3%, respectively. Besides, the result in experiment [5], in experiment [6], in experiment [7] and in experiment [8] was inactive.
Consider `CCCN(CCC)CCCNc1ccc(C(=O)Nc2ccc(C(C)C)cc2)cc1[N+](=O)[O-]`, for which the growth inhibition in experiment [1] was 38%; in experiment [4] it was 98% (active). Also, the inhibition in experiment [2] was 17%; in experiment [3], -8%. In addition, the outcome in experiment [5], in experiment [6], in experiment [7] and in experiment [8] was inactive.
Turning to `Cc1cccc2[nH]c(-c3ccc(-c4cccc(CN5CCN(CC6CCCN(C)C6)CC5)c4)s3)nc12` (stereo not given), the results for the growth inhibition in experiment [1] and in experiment [4] were 99% (active) and 100% (active), respectively. For the same molecule, the inhibition in experiment [2] was 47%; in experiment [3], 4%. Also, the result in experiment [5], in experiment [6], in experiment [7] and in experiment [8] was inactive.
On to `O=C(/C=C/c1ccc(Cl)cc1)NCCCCCN1CCCN(C(=O)Nc2cccc(Cl)c2)CC1`, for which the growth inhibition is 10% in experiment [1] and 85% (active) in experiment [4]. The inhibition was 19% in experiment [2] and -3% in experiment [3]. Further, the outcome in experiment [5], in experiment [6], in experiment [7] and in experiment [8] was inactive.
Take `Oc1cc2c(cc1CN1CCN(Cc3ccc(Cl)s3)CC1)CCC2`: the results for the growth inhibition in experiment [1] and in experiment [4] were 76% (active) and 98% (active), respectively. Moreover, the values for the inhibition in experiment [2] and in experiment [3] were 7% and -3%, respectively. Also, the result in experiment [5], in experiment [6], in experiment [7] and in experiment [8] was inactive.
Take `Clc1ccccc1C=NNc1ccnc2ccccc12`: the results for the growth inhibition in experiment [1] and in experiment [4] were 50% (active) and 100% (active), respectively. In addition, the inhibition in experiment [2] was 25%; in experiment [3] it was -3%. For the same molecule, the result in experiment [5], in experiment [6], in experiment [7] and in experiment [8] was inactive.

Values taken from PubChem BioAssay.
